HT1080 IDH1KD tx: HT-1080 IDH1 knockdown cell toxicity (counter line); AID 686971; Potency, µM (doses to about 46.1 µM), inactives show top-dose activity, negative = toxicity, actives largely listed as cytotoxic; HT-1080 IDH1 knockdown viability, ATP luminescence, 48 h; actives 2% (n = 360,000);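 note: potency is the fitted concentration of half-maximal effect; 0% = DMSO wells and -100% = cell-free medium wells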
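Knockdown cells (IDH1KD HT-1080) received compounds 2 h after plating at 750 cells/well and were kept 48 h at 37 °C in 5% FBS RPMI. A CellTiter-Glo luminescence read gave % activity for curve fitting.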
IL-1B inflam inh: blocks inflammasome-driven IL-1 beta release | THP-1 LPS/ATP IL-1B secretion, AlphaLISA, 16 h; active compounds read low | activity change, % at 57.5 µM | actives 4.7% (n = 360,000) | AID 743279; in the data active = activity change below about -50%; inconclusive = mostly about -30% to -49%
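THP-1 cells pretreated 1 hr with compounds (up to 57.5 uM final), then stimulated with LPS (250 ng/mL final) plus ATP (1.25 mM final); secreted IL-1B measured by AlphaLISA after 16 hr, decreased signal indicating inhibition.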
TDP1 cell CPT: DT40-hTDP1 cell growth loss with CPT; chicken DT40 Tdp1-/-;hTDP1 cells + 20 nM CPT, ATP luminescence, 48 h; Potency, µM (doses to about 46.2 µM), for inactives: at the top dose activity change, negative = growth inhibition, actives largely listed as inhibitors; actives 12% (n = 420,000); AID 686979; note: potency is the fitted concentration of half-maximal effect; nearly all actives have a fitted effect of over 55% in size
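Chicken DT40 Tdp1-/- cells stably complemented with human TDP1 were seeded at 400 cells/well in medium containing 20 nM camptothecin, exposed to pin-transferred compounds, and grown at 37 °C for at least 48 hr. Viability was read as ATP luminescence.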
HT1080-NT tox: kills 2HG-producing HT-1080-NT fibrosarcoma cells; Potency, µM (doses to about 46.1 µM), for the others: at the highest dose activity, negative = less viability, hits mostly cytotoxic; HT-1080-NT fibrosarcoma viability, CellTiter-Glo ATP luminescence, 48 h; actives 1.6% (n = 360,000);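 note: NT is the 2HG producing partner of a matched IDH1 knockdown line; potency is the fitted concentration of half-maximal effect; 0% = DMSO-treated cells and -100% = media-only wells without cells; nearly all actives have a fitted effect of over 55% in size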
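HT-1080-NT fibrosarcoma cells (2HG-overproducing), 750 cells/well in RPMI with 5% FBS, dosed after 2 h and incubated 48 h at 37C. CellTiter-Glo luminescence normalized to DMSO and no-cell wells; concentration-response curves fitted and classed.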
DT40 TDP1 no CPT: qHTS for Inhibitors of human tyrosyl-DNA phosphodiesterase 1 (TDP1): qHTS in cells in absence of CPT; DT40 Tdp1-/- hTDP1 cells, no CPT, ATP luminescence, 48 h; Potency, µM (highest dose often 46.2 µM), for inactives: at the highest dose activity change, negative = growth inhibition, most hits filed as inhibitors; actives 15% (n = 420,000); AID 686978, 2013; note: potency is the fitted concentration of half-maximal effect; nearly all actives have a fitted effect of over 55% in size
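DT40 Tdp1-/-;hTDP1 cells, no CPT (DMSO vehicle only), 400 cells/well; compounds pin-transferred; ≥48 hr, 37 °C; CellTiter-Glo 30 min RT dark, luminescence read.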
* marks the source's active call; other numbers are inactive results; ? = inconclusive; nt = no result given; ! = not confirmed by another sample. This is a sample that favours compounds with a hit; in the whole collection about 19% have one here. Unless noted, calls come from the whole dose curve; as a rule, active = well fitted curve in the direction sought with a large enough effect; inconclusive = small, poorly fitted or top-dose-only effect, or another doubt; inactive = no such curve, though single readings can be large; an effect the other way counts as inactive or inconclusive. Unless noted, % is set by controls: 0 for no effect and ±100 for the full control effect.

SMILES	HT1080 IDH1KD tx	IL-1B inflam inh	TDP1 cell CPT	HT1080-NT tox	DT40 TDP1 no CPT
COc1cc(NC(=O)c2cc(Cl)ccc2Cl)ccc1-c1cc2ccccc2oc1=O	-26%	-15	?	6%	-28%
CSc1ncc(CN2CCCC(C(=O)c3ccc(C(C)(C)C)cc3)C2)cn1 (centres undefined)	-12%	21	16µM*	-15%	23µM*
COc1cc(C=O)cc(Cl)c1OC(=O)N1CCOCC1	2%	4	-2%	0%	-6%
O=C(CN1CCc2ccccc2C1)Nc1ccccc1C(F)(F)F	-6%	-5	-6%	-10%	-9%
COc1ccc(C2=C(C)C(=O)N(Cc3ccc(C(=O)Nc4ccc(F)cc4C)cc3)S2(=O)=O)cc1	nt	nt	3.3µM*	nt	3.7µM*
COc1ccc(NC(=O)CCNC(=O)c2ccc([N+](=O)[O-])cc2)cc1S(=O)(=O)N1CCOCC1	-23%	1	-12%	-6%	-8%
COc1cc(Nc2ncnc(N)n2)cc(OC)c1OC	1%	7	-12%	9%	-26%
CCn1c2ccccc2c2cc(NC(=O)c3cc(C)on3)ccc21	23µM*	?	?	?	18µM*
CCOC(=O)c1cnc2ccc(C(=O)OC)cc2c1NCCc1ccc(OC)c(OC)c1	-20%	35	?	-16%	18µM*
CCOCCCn1c(=NC(C)=O)c(C#N)cc2c(=O)n3cccc(C)c3nc21	3%	nt	8%	-1%	?
Cc1[nH]c2ccccc2c1/C=C/c1ccnc2ccccc12	nt	nt	5.6µM*	nt	2.8µM*
COc1ccc2cc(C(C)C(=O)N3CCC(C)CC3)ccc2c1 (centres undefined)	?	?	16µM*	15µM*	?
CCn1c(=O)c2c(nc(SCC(=O)NCC3CCCO3)n2C)n(C)c1=O (centres undefined)	-2%	8	?	5%	-29%
OC1C(O)C(O)C(O)C(O)C1O (centres undefined)	5%	11	15µM*!	?	?
CCc1ccc(NC(=O)CN2C(=O)CSc3ccc(S(=O)(=O)N(C)C)cc32)cc1	nt	nt	-13%	nt	-21%
Clc1ncnc2scc(-c3ccc(Br)cc3)c12	0%	?	?	-2%	?
C[C@H]1CN([C@@H](C)CO)C(=O)CCCn2nncc2CO[C@H]1CN(C)S(=O)(=O)c1ccc2c(c1)OCCCO2	-4%	18	10%	4%	7%
CCOC(=O)C1(Cc2cccc(OC)c2)CCN(Cc2ccc(OC)c(OC)c2)CC1	-21%	-22	?	?	21µM*
CNC(=O)COc1ncnc2scc(-c3ccc(F)cc3)c12	2%	6	0%	2%	10%
Cc1cccc2cc(CN(Cc3ccc(F)cc3)C(=O)C(F)(F)F)c3nnnn3c12	1%	-13	-30%	1%	?
CN=c1sc2c(n1C)C(=O)c1ccccc1C2=O	?	?	4.1µM*	18µM*	5.8µM*
COc1ccccc1N1CCN(CC(O)COc2ccc(C)cc2C(C)(C)C)CC1 (centres undefined)	nt	nt	?	nt	18µM*
Cc1ccc(-c2cc(C(=O)NCc3cnn(C)c3C)c3ccccc3n2)cc1C	nt	nt	?	nt	18µM*
Cc1cccc(Cc2cnc(N3C(=N)SC(C)C3=O)s2)c1 (centres undefined)	-22%	-84*	?	-11%	18µM*
CCN1C(=NCc2cc(OC)c(OC)c(OC)c2)N[C@@H](c2cccc(C(F)(F)F)c2)C(C(=O)OC)=C1C	-21%	-28	?	0%	-28%
Cc1ccc(OCCNS(=O)(=O)c2ccc(N3CCCC3=O)cc2)cc1	-6%	9	6.5µM*	-8%	5.8µM*
O=c1c(-c2ccccc2)[n+]([O-])c2ccccc2n1O	5%	6	4%	3%	-3%
O=C(/C=C\c1ccco1)Nc1cc([N+](=O)[O-])ccc1F	?	22	2.1µM*	1.5µM*	1.6µM*
Fc1ccc2c(c1)C1OCCCC1C(c1ccccc1)N2 (centres undefined)	?	5	?	?	18µM*
